Most compounds without a hit are left out; they make up all but 0.84% or so of the library.
SRC3 TRFRET art: TR-FRET artefact, counter-screen to PPARgamma/SRC-3 agonist assay. 0.39% of 99,000 active. TR-FRET ratio at 8 µM. AID 1048. PPARgamma/SRC-3 format; stronger effect = higher value
SRC2 TRFRET art: flags TR-FRET format artefacts in PPARgamma SRC-2 recruitment agonist screen; TR-FRET ratio at 8 µM; TR-FRET artefact counter-screen; stronger effect = higher value; 0.4% of 200,000 active; AID 1049
PPARg SRC-3 ag: promotes SRC-3 coactivator recruitment by human PPARgamma; P37231; biochemical PPARgamma/SRC-3 coactivator recruitment assay; 0.26% of 200,000 active; activation, % at 8 µM; in the data active = activation above about 23%
Target sequence (P37231 whole entry, looked up): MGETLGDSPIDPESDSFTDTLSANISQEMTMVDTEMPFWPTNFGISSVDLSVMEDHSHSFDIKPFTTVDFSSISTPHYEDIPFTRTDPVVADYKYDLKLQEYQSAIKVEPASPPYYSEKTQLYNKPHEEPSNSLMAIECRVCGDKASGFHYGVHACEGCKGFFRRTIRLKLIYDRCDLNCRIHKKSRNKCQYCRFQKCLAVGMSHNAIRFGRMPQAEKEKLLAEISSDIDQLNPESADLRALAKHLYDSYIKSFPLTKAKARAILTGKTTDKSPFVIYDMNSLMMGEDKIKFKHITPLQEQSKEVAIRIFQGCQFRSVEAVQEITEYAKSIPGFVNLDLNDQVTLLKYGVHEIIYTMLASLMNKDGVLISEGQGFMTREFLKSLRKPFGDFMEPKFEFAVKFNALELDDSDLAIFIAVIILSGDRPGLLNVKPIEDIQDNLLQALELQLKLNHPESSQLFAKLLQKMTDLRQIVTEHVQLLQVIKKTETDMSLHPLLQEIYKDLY
PPARg SRC2 recr: PPARgamma-driven SRC-2 recruitment agonism; 0.34% of 200,000 active; P37231; activation, % at 8 µM; AID 1032; PPARgamma LBD-SRC-2 recruitment, biochemical; in the data active = activation above about 22%
PPARg SRC1 recr: agonists of human PPARgamma SRC-1 coactivator recruitment; activation, % at 8 µM; P37231; PPARgamma-SRC-1 coactivator recruitment biochemical assay; 0.41% of 200,000 active; in the data active = activation above about 19%
SRC1 TRFRET art: counter-screen for PPARgamma SRC-1 recruitment agonists: TR-FRET artefact; 0.34% of 99,000 active; AID 1051; TR-FRET ratio at 8 µM; TR-FRET detection artefact counter-screen, emission ratio; stronger effect = higher value; in the data active = TR-FRET ratio above about 2300
PPARg SRC2 ag: confirmation of agonists of SRC-2 recruitment by human PPARgamma. shares compounds with PPARg SRC-3 ag. biochemical SRC-2 recruitment by PPARgamma. activation, % at 8 µM. 52% of 790 active; in the data active = activation above about 22%
PPARg SRC1 conf: confirmation of agonists of SRC-1 recruitment by human PPARgamma | PPARgamma–SRC-1 coactivator recruitment biochemical assay | activation, % at 8 µM | 43% of 790 active | shares compounds with PPARg SRC-3 ag | AID 1300; in the data active = activation above about 20%
PPARg SRC3 conf: human PPARgamma SRC-3 recruitment agonism, confirmation | shares compounds with PPARg SRC-3 ag | biochemical PPARgamma-SRC-3 coactivator recruitment, agonist mode | activation, % at 8 µM | 29% of 790 active | AID 1301; in the data active = activation above about 24%
Large screens that a line does not name were inactive (follow-up assays come after a bar, where shown). Cut-off read from the data, not from the text of the source, unless noted: active = TR-FRET ratio above about 2000; inactive = the rest.

CCN(CC)C(=O)c1sc2[nH]c(=S)n(-c3ccccc3)c(=O)c2c1C	PPARg SRC2 recr 27 (no result: SRC3 TRFRET art, SRC1 TRFRET art) | PPARg SRC2 ag inactive | PPARg SRC1 conf inactive | PPARg SRC3 conf inactive
O=c1c2ccccc2c(-c2n[nH]c(=S)o2)nn1Cc1ccccc1	SRC3 TRFRET art 2375, SRC2 TRFRET art 2234, PPARg SRC2 recr 27.8, PPARg SRC1 recr 23.4, SRC1 TRFRET art 2576 | PPARg SRC2 ag 48.7 | PPARg SRC1 conf 42.1 | PPARg SRC3 conf 30.9
CC[n+]1c(/C=C/c2ccc(N(C)C)cc2)ccc2ccccc21	SRC3 TRFRET art 2785, SRC2 TRFRET art 2167, PPARg SRC-3 ag 47, PPARg SRC2 recr 64, PPARg SRC1 recr 61, SRC1 TRFRET art 3540 | PPARg SRC2 ag 53 | PPARg SRC1 conf 39 | PPARg SRC3 conf 30
C#Cc1ccc([C@@H]2C=C(C(=O)O)O[C@H](OCc3ccc(CO)cc3)C2)cc1	none
CC(=O)c1sc(NC(=O)C(C)C)nc1C	SRC2 TRFRET art 3308, PPARg SRC-3 ag 83, PPARg SRC2 recr 81, PPARg SRC1 recr 59 (no result: SRC3 TRFRET art, SRC1 TRFRET art) | PPARg SRC2 ag 54 | PPARg SRC1 conf 37 | PPARg SRC3 conf 39
O=C1CC(NCCC2=CCCCC2)C(=O)N1c1cccc(Cl)c1Cl (stereo unspecified)	none (no result: SRC3 TRFRET art, SRC1 TRFRET art)
Cc1ccc(OCC(=O)NS(=O)(=O)c2ccccc2)cc1	none
O=C(Nc1nc2c(ccc3ccccc32)s1)c1cc([N+](=O)[O-])ccc1N1CCOCC1	none
Cc1cnc(NC(=O)c2ccc(OCC3CCCO3)cc2)s1 (stereo unspecified)	none
CC(C)OC(=O)CCCN1C(=O)c2ccc(N)cc2C1=O	PPARg SRC2 recr 23 (no result: SRC3 TRFRET art, SRC1 TRFRET art) | PPARg SRC2 ag inactive | PPARg SRC1 conf inactive | PPARg SRC3 conf inactive
CCCOc1ccc(CNCCCOCC)cc1OC	none
O=c1c2cccnc2[nH]c(=S)n1Cc1ccccc1	none
S=c1[nH]nc(-c2ccccc2)o1	SRC2 TRFRET art 2863, PPARg SRC-3 ag 71.2, PPARg SRC2 recr 66.9, PPARg SRC1 recr 56.2 (no result: SRC3 TRFRET art, SRC1 TRFRET art) | PPARg SRC2 ag 51.7 | PPARg SRC1 conf 37.2 | PPARg SRC3 conf 35.2
CCCCOC(=O)CNc1n[nH]c(=S)[nH]c1=O	SRC2 TRFRET art 2722, PPARg SRC-3 ag 95, PPARg SRC2 recr 66, PPARg SRC1 recr 48 (no result: SRC3 TRFRET art, SRC1 TRFRET art) | PPARg SRC2 ag 80 | PPARg SRC1 conf 61 | PPARg SRC3 conf 55
CSc1ccccc1-c1n[nH]c(=S)o1	SRC3 TRFRET art 3610, SRC2 TRFRET art 3652, PPARg SRC-3 ag 44.5, PPARg SRC2 recr 95.6, PPARg SRC1 recr 69.5, SRC1 TRFRET art 4008 | PPARg SRC2 ag 50.5 | PPARg SRC1 conf 33.0 | PPARg SRC3 conf 34.1
Cc1ccc(N2CSC3=C(C#N)C(c4cccs4)CC(=O)N3C2)cc1 (stereo unspecified)	SRC2 TRFRET art 2106, PPARg SRC2 recr 29 (no result: SRC3 TRFRET art, SRC1 TRFRET art) | PPARg SRC2 ag inactive | PPARg SRC1 conf inactive | PPARg SRC3 conf inactive
CC(=O)N(C)c1ccc(NC(=S)NCC(C)C)cc1	none
COC(=O)c1ccc2c(=O)n(Cc3ccco3)c(SCC(=O)Nc3ccc(C)c(Cl)c3)nc2c1	none (no result: SRC3 TRFRET art, SRC1 TRFRET art)
O=C(COc1ccc2ccccc2c1Br)NNC(=O)Nc1ccccc1	SRC2 TRFRET art 2408, PPARg SRC-3 ag 26, PPARg SRC2 recr 28, PPARg SRC1 recr 21 (no result: SRC3 TRFRET art, SRC1 TRFRET art) | PPARg SRC2 ag inactive | PPARg SRC1 conf inactive | PPARg SRC3 conf inactive
S=c1[nH]nc(Cc2cccc3ccccc23)o1	none
CC(C)c1ccccc1-n1c(SCC(=O)N2CCc3ccccc3C2)nc2ccccc2c1=O	none
O=[N+]([O-])c1ccc(N/N=C/c2c[nH]c3ccccc23)cc1	none (no result: SRC3 TRFRET art, SRC1 TRFRET art)
Cc1nn(Cc2ccccc2Cl)c(C)c1C(=O)NCCN1C(=O)S/C(=C\c2ccccc2)C1=O	PPARg SRC-3 ag 23, PPARg SRC1 recr 23 | PPARg SRC2 ag inactive | PPARg SRC1 conf 22 | PPARg SRC3 conf inactive
COc1ccc(Cl)cc1-c1n[nH]c(=S)o1	SRC2 TRFRET art 3750, PPARg SRC-3 ag 118.8, PPARg SRC2 recr 103.6, PPARg SRC1 recr 56.9 (no result: SRC3 TRFRET art, SRC1 TRFRET art) | PPARg SRC2 ag 71.7 | PPARg SRC1 conf 50.5 | PPARg SRC3 conf 48.8
Cc1cc(C)nc(-n2nc(C)cc2NC(=O)CN2CCCC(C)C2)n1 (stereo unspecified)	PPARg SRC1 recr 20 (no result: SRC3 TRFRET art, SRC1 TRFRET art) | PPARg SRC2 ag inactive | PPARg SRC1 conf inactive | PPARg SRC3 conf inactive
O=C(CN1CCCCC1)NC(=O)NCc1ccccc1	none
CCOc1ccc(/C=N/O)cc1	none (no result: SRC3 TRFRET art, SRC1 TRFRET art)
COc1nc(N2CCCC2)nc(-n2nnc(C(C)=O)c2C)n1	none
CCOC(=O)c1c(NC(=O)c2ccc(Cl)cc2)csc1C	none
S=c1nc[nH]c2c1[nH]c1ccccc12	SRC2 TRFRET art 2670, PPARg SRC-3 ag 48, PPARg SRC2 recr 38, PPARg SRC1 recr 29 (no result: SRC3 TRFRET art, SRC1 TRFRET art) | PPARg SRC2 ag inactive | PPARg SRC1 conf inactive | PPARg SRC3 conf inactive
CC(C)c1ccc(C2NC(=O)CCC2[N+](=O)[O-])cc1 (stereo unspecified)	none
O=C(Nc1ccccc1C(=O)NCC1CCCO1)c1ccc(Cl)cc1Cl (stereo unspecified)	PPARg SRC1 recr 22 (no result: SRC3 TRFRET art, SRC1 TRFRET art) | PPARg SRC2 ag inactive | PPARg SRC1 conf inactive | PPARg SRC3 conf inactive
COc1ccc2nc(SC)c(C#N)cc2c1	SRC3 TRFRET art 2738, PPARg SRC-3 ag 27 | PPARg SRC2 ag 75 | PPARg SRC1 conf 58 | PPARg SRC3 conf 43
S=c1[nH]nc(-c2cccnc2)o1	none (no result: SRC3 TRFRET art, SRC1 TRFRET art)
COc1ccc2nc(SCc3cccnc3)c(C#N)cc2c1	PPARg SRC-3 ag 69, PPARg SRC1 recr 83 (no result: SRC3 TRFRET art, SRC1 TRFRET art) | PPARg SRC2 ag 53 | PPARg SRC1 conf 42 | PPARg SRC3 conf 33
O=C(C1=C(O)C(=O)N(Cc2ccco2)C1c1cccnc1)c1cc2ccccc2o1 (stereo unspecified)	SRC2 TRFRET art 2097, PPARg SRC-3 ag 50, PPARg SRC2 recr 34, PPARg SRC1 recr 33 (no result: SRC3 TRFRET art, SRC1 TRFRET art) | PPARg SRC2 ag inactive | PPARg SRC1 conf inactive | PPARg SRC3 conf inactive
c1ccc(-c2nnsc2-c2nc3ccccc3[nH]2)cc1	PPARg SRC1 recr 21 | PPARg SRC2 ag 40 | PPARg SRC1 conf 34 | PPARg SRC3 conf inactive
COc1ccc(-c2csc(N(CCCN(C)C)C(=O)c3cccs3)n2)cc1	none
O=C(Nc1ccn(-c2ccccc2)n1)c1ccccc1Br	none
Cc1cc2nc(-c3ccc(SCc4ccccc4C#N)nc3)[nH]c2cc1C	SRC2 TRFRET art 2284, PPARg SRC-3 ag 46, PPARg SRC2 recr 59, PPARg SRC1 recr 36 (no result: SRC3 TRFRET art, SRC1 TRFRET art) | PPARg SRC2 ag 32 | PPARg SRC1 conf 20 | PPARg SRC3 conf inactive

From PubChem
